# Assay results reported in PubChem BioAssay (EPA / NIEHS).
# Calls of active or inactive are those of the source. Rule for the calls: active = hit-call score of the fitted dose curve at least 0.9, where 1 is the maximum; inactive = score below 0.9.
# Assay: APR_HepG2_CellLoss_72hr: Apredica 72-hour HepG2 Assay for Cell Loss (AID 2282915)
# Conditions: high-content imaging
# Procedure, shortened: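 Cell number comes from Hoechst 33342-labelled nuclei, imaged at 20x after 3.7% formaldehyde fixation. Dosing was 0.39–200 uM, ten concentrations in duplicate, 0.5% DMSO final, for 72 h. Bidirectional fit relative to DMSO baseline.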
SMILES,outcome,AC50
CCCCOC(=O)c1ccc(O)cc1,inactive,
CCCCCCCCCCCC[N+](C)(C)C,,41.7 µM (active)
CCCCCCCC[Si](OCC)(OCC)OCC,,34 µM (active)
Clc1cc(Cl)c2c(c1)N=C1CCCCCN1C2,inactive,
COCC(C)OCC(C)OCC(C)O (centres undefined),inactive,
CCCCOC(=O)CC(CC(=O)OCCCC)(OC(C)=O)C(=O)OCCCC,,42.5 µM (active)
OC12N=C(c3ccccc3)SC1Cc1cc(Cl)ccc12 (centres undefined),,67.5 µM (active)
O=C(O)c1ccccc1C(=O)OCc1ccccc1,inactive,
CN1C(=O)CC[C@H]1c1cccnc1,inactive,
Cc1cc2c(cc1C(F)(F)F)N(C(=O)Nc1ccc(Oc3cccnc3C)nc1)CC2,,9.35 µM (active)
Oc1ccccc1,inactive,
Clc1ccccc1C(c1ccccc1)(c1ccccc1)n1ccnc1,,18.9 µM (active)
CCN(CC)C(=O)c1cc(S(=O)(=O)Cc2ccccc2)c(N2CCC(c3ccccc3)CC2)cc1N(CC)CCN(C)C,,2.54 µM (active)
CCN(Cc1cccnc1)C(=O)c1cccc(Cl)c1[C@]1(C)C(=O)N(Cc2ccc(OC)cc2OC)c2ccc(Cl)cc21,,14.4 µM (active)
O=c1[nH]sc2ccccc12,,18.1 µM (active)
CC/C(=C(/CC)c1ccc(O)cc1)c1ccc(O)cc1,,79.5 µM (active)
O=C(O)c1ccccc1-n1cc(C(=O)O)c(=O)c2cc(Nc3c(F)cc(F)cc3Cl)c(Cl)cc21,inactive,
CCCC(=O)OCCC(C)C,inactive,
CC[C@@H]1C[C@H](N(Cc2cc(C(F)(F)F)cc(C(F)(F)F)c2)C(C)=O)c2cc(C(F)(F)F)ccc2N1C(=O)OC(C)C,inactive,
